# DRD3 agonist: qHTS of D3 Dopamine Receptor Agonist: qHTS; D3R DiscoveRx beta-arrestin cells, luminescence, 90 min; 410,000 compounds, 0.58% hits; max activation, %; in the data active means max activation above about 30%; further: 0% is about no effect
# Target sequence (P35462 whole entry, looked up): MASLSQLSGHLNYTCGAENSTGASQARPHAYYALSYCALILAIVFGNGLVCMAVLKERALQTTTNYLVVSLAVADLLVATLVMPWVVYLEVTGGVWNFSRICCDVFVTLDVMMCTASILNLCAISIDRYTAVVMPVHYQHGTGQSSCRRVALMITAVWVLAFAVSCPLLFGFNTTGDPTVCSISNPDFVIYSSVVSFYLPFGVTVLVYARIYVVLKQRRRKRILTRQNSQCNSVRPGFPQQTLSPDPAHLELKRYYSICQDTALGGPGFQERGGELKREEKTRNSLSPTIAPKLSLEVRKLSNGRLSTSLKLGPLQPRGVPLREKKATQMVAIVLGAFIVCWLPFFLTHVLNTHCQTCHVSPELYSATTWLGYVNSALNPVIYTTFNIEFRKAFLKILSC
#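 Cells at 1500/well, incubated overnight, then treated with pinned compounds (dopamine as control) for 90 min at 37 degrees C. DiscoveRx reagent added for 30 - 60 minutes at room temperature; luminescence read.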
# ATXN2 expr inh: Primary qHTS for Inhibitors of ATXN expression; Potency, µM (series often up to 57 µM), inactives show at the highest dose activity change, negative = inhibition, most hits filed as inhibitors; AID 1745845, 2022; HEK-293 ATXN2-luciferase reporter, luminescence, 24 h; 360,000 compounds, 0.72% hits; further: potency means the concentration at half of the fitted maximal effect; on the % scale 0 is the no-effect control and ±100 the full control effect; nearly all actives have a fitted effect of over 55% in size
#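 qHTS (up to 57 uM final) was run with 24 h compound exposure of reporter cells at 37 °C. Each well was multiplexed: SteadyGlo luminescence measured ATXN2-luciferase expression after a fluorogenic Gly-Phe-AFC viability readout (25 uM final).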
# Integrin act MD: qHTS for Activators of Integrin-Mediated Alleviation for Muscular Dystrophy. 350,000 compounds, 0.064% hits. alpha7betagal myoblasts, beta-gal FDG fluorescence, 48 h. Potency, µM (series often up to 38.3 µM), for inactives: at the top dose activation, actives largely listed as activators;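 further: potency means the concentration at half of the fitted maximal effect; 100% = response of the positive control SU9516; nearly all actives have a fitted effect of over 60% in size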
#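 Alpha7betagal+/- myoblasts (passage 13) were plated 16-24 hr, then exposed to compounds (1:260 dilution of DMSO stock) for 48 hours at 37C. After MPER lysis, β-galactosidase reporter activity was read as FDG fluorescence (ex 480/em 540) after 30 minutes.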
# D3 antag: qHTS of D3 Dopamine Receptor Antagonist: qHTS; D(3) dopamine receptor (Homo sapiens), P35462; D3R cells, DiscoveRx beta-arrestin luminescence, antagonist mode; active compounds read low; max response, negative = inhibition, %; 360,000 compounds, 2.5% hits; AID 652054, 2013; in the data active means max response below about -50%; inconclusive means no clear call, values can overlap the other calls; further: on the % scale 0 is the no-effect control and ±100 the full control effect
#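 Cells expressing the human receptor were seeded at 1500 cells/well, incubated overnight at 37 degrees C in 5% CO2, then exposed to library compounds with dopamine controls for 90 minutes at 37 degrees C before luminescent detection.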
# IL1B secr inh: qHTS for Inhibitors of Inflammasome Signaling: IL-1-beta AlphaLISA Primary Screen; THP-1 LPS/ATP IL-1B secretion, AlphaLISA, 16 h; active compounds read low; activity change, % at 57.5 µM; 360,000 compounds, 4.7% hits; in the data active means activity change below about -50%; inconclusive means mostly about -30% to -49%; further: on the % scale 0 is the no-effect control and ±100 the full control effect
#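 THP-1 cells pretreated 1 hr with compounds (up to 57.5 uM final), then stimulated with LPS (250 ng/mL final) plus ATP (1.25 mM final); secreted IL-1B measured by AlphaLISA after 16 hr, decreased signal indicating inhibition.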
# S2 tox: Viability Counterscreen for Primary qHTS for Inhibitors of ATXN expression. S2 cells (HEK-293 line with an ATXN2-luciferase reporter) viability, CellTiter-Fluor protease fluorescence, 24 h. Potency, µM (top dose mostly 56.7 µM), hits mostly cytotoxic. 400,000 compounds, 0.49% hits. AID 651635, 2014; further: potency means the concentration at half of the fitted maximal effect; nearly all actives have a fitted effect of over 40% in size
# * marks the source's active call; other numbers are inactive results; i = inactive; ? = inconclusive; . = no result shown; [ ] = dose if it differs, or a comment. Most compounds without a hit are left out; they make up all but 7% or so of the library. Unless noted, the call rests on the fitted dose curve; in most records, active means well fitted curve in the direction sought with a large enough effect; inconclusive means small, poorly fitted or top-dose-only effect, or another doubt; inactive means no such curve, though single readings can be large; an effect the other way counts as inactive or inconclusive.
SMILES,DRD3 agonist,ATXN2 expr inh,Integrin act MD,D3 antag,IL1B secr inh,S2 tox
CCOc1ccc(S(=O)(=O)N(C(C)=O)c2ccc3oc(C)c(C(=O)OC)c3c2)cc1,1.3,.,.,.,.,.
Cc1nn(Cc2ccccc2)c2sc(C(=O)NCc3cccnc3)cc12,-1.8,3.8%,-27.7%,?,-16.0,i
Cc1nc(N2CCN(C)CC2)c2c(C)c(C(=O)Nc3ccc(C)c(F)c3)sc2n1,-0.3,?,-32.6%,-21.3,-59.8*,i
Cc1cc2ncn(/N=C/c3ccc([N+](=O)[O-])s3)c2cc1C,10.5,-17.8%,-45.6%,-14.9,0.0,i
CCOC(=O)C1CCN(C(c2ccccc2)c2c(O)cc(C)n(Cc3ccco3)c2=O)CC1 (centres undefined),3.6,.,.,.,.,.
O=C(O)c1ccc(Cl)c(S(=O)(=O)NCC2CCCO2)c1 (centres undefined),-2.4,0.4%,?,-53.7*,-9.6,i
C=C1C(=O)O[C@@]23[C@H]1CC[C@@H](C)[C@@H]2CC[C@@]1(C)O[C@@H]31,-10.5,?,-34.2%,0.0,-111.4*,?
C/C(Cc1ccccc1)=N\NC(=O)CNC(=O)c1ccc(Br)cc1,5.9,6.4%,-6.1%,-9.9,12.4,i
CC[C@@H]1C(c2cccc(Cl)c2)=NN(c2ccc(Br)cc2)[C@H]1C(=O)N1CCOC1=O,7.2,?,-3.8%,-26.7,-66.1*,.
Cc1nnc(SCC(=O)Nc2nc(-c3ccccc3)cs2)n1N,5.0,18.5%,3.0%,14.2,73.4,i
CCOc1ccccc1NC(=O)CCNC(=O)C1CCN(S(=O)(=O)c2ccccc2)CC1,1.9,.,-6.7%,15.1,32.2,i
Cc1ccc(-c2noc(CN(C(=O)c3cccs3)C(C)C)n2)cc1,6.9,3.9%,10.4%,8.9,-78.0*,i
CCCc1cc(C(=O)Cc2ccc(C(=O)OCC)o2)c(O)cc1O,0.5,-2.5%,-0.2%,6.5,13.2,i
Cc1cc(C(=O)CCl)c(C)n1CCc1ccccc1,-10.2,-33.5%[11.3 µM],-14.1%,-26.8,-100.0*,?
COc1ccccc1N=C1NC(=O)/C(=C/c2ccc(N(C)C)cc2)S1,-13.4,.,?,-95.2*,4.4,i
CCC(c1nnnn1C(C)(C)C)N1CCN(c2cc(Cl)ccc2C)CC1 (centres undefined),-12.8,-26.1%,-35.8%,-55.9*,-6.1,i
CCCCN(CC)S(=O)(=O)c1ccc(C(=O)Nc2nnc(COC)o2)cc1,6.3,-22.8%,-18.2%,-65.0*,10.0,i
COc1ccc(CCNc2ncnc3c2oc2ccccc23)cc1OC,21.6,28.2µM*,-49.4%,11.9,-90.0*,.
O=C(COC(=O)c1cccs1)Nc1cc(S(=O)(=O)N2CCOCC2)ccc1Cl,-2.0,.,13.9%,3.1,0.0,i
C=CC[C@H](CC(=O)N(CCO)Cc1ccccc1)C(=O)N[C@@H](C)COC(=O)[C@@H](CC=C)Cc1ccc(F)cc1,-9.6,-29.5%,-22.6%,-11.7,-19.7,?
O=c1n(-c2ccccc2)c(=O)n2n1CCC2,1.1,2.4%,11.9%,16.5,15.3,i
CN(C)C(=O)c1cccc(-c2cnc3c(NC=O)cc(-c4ccccc4N(C)C)cn23)c1,0.8,?,.,0.8,24.2,i
CCN(c1ccccc1)S(=O)(=O)c1ccc(C(=O)Nc2nnc(COC)o2)cc1,11.4,?,-27.6%,37.1,7.1,i
COc1ccccc1-c1sc2cc3c(cc2c1-c1ccc(O)cc1)OCO3,-17.0,-16.1%,7.6%,1.6,8.8,i
COc1cccc(NC(=O)C2CCN(Cc3cnn(-c4ccccc4)c3-n3cccc3)CC2)c1,-0.9,?,-52.9%,-50.1*,?,?
SMILES,DRD3 agonist,ATXN2 expr inh,Integrin act MD,D3 antag,IL1B secr inh,S2 tox
O=C(Nc1ccc(F)cc1F)c1c(C(F)(F)F)ccnc1Oc1ccc(Cl)cc1,-9.2,-9.6%,9.2%,4.4,3.6,i
Cc1cccc(Nc2nnc(C)c(=O)n2N)c1,14.5,0.1%,18.9%,-16.1,8.9,i
COc1ccc(C(CNC(=O)COc2ccc(C)c(C)c2)N2CCCCC2)cc1 (centres undefined),-17.2,-7.4%,-6.3%,-100.0*,3.6,i
CN(c1ccc(OCC(=O)Nc2ccc(S(N)(=O)=O)cc2)cc1)S(=O)(=O)c1ccc(F)cc1,4.2,1.6%,-5.3%,18.9,20.4,i
CCOc1ccc(C2c3c(oc4ccccc4c3=O)C(=O)N2CCCN2CCOCC2)cc1OCC (centres undefined),3.7,0.4%,-0.8%,-3.7,0.0,i
CCOC(=O)c1cc(C#N)c(N2CCN(C)CC2)nc1-c1ccccc1,-22.8,-18.5%,0.0%,-69.4*,13.4,i
COc1ccc(/C=C/C(=O)c2cc(Cl)ccc2O)c(OC)c1,8.8,32.3%,-28.3%,13.4,-99.6*,i
Cc1ccccc1C(=O)NC(=S)Nc1ccc(S(=O)(=O)N2CCN(C)CC2)cc1,-2.6,-0.2%,9.2%,-12.2,21.6,i
Cc1ccc(C(=O)NC(=S)N2CCN(c3cc(C)ccc3C)CC2)cc1,-0.7,?,-34.9%,-11.3,-5.1,?
O=C(O)COc1ccc(/C=C/C(=O)c2ccc(C3CCCCC3)cc2)cc1,-10.8,9.5%,-5.1%,?,-101.2*,i
COc1ccc(CCC(=O)Nc2ncc(C)s2)cc1OC,-3.0,-4.4%,3.9%,-12.5,5.5,i
COc1cc(CNc2cccc3[nH]c(C(F)(F)F)nc23)cc(OC)c1,-0.2,.,-57.0%,-3.4,41.1,i
COc1ccc(C2(C)NC(=O)N(CC(=O)NC(C)c3ccc(CC(C)C)cc3)C2=O)cc1 (centres undefined),1.7,.,-17.6%,-9.4,-20.6,i
CCOC(=O)/C=C/C(=O)Nc1ccccc1-c1ccccc1NC(=O)/C=C/C(=O)OCC,-4.9,?,-49.5%,-62.3*,-83.1*,?
CC/C(=N\Nc1ccc([N+](=O)[O-])cc1[N+](=O)[O-])c1ccc(O)cc1,2.3,.,-40.2%,-12.3,-6.0,.
CCn1c(=O)c([N+](=O)[O-])c(Cl)c2ccccc21,-22.7,-5.3%[11.3 µM],-61.9%,-114.9*,-96.3*,35.5µM*
N=c1c(C(=O)NCCc2ccccc2)cc2c(=O)n3ccccc3nc2n1Cc1ccco1,-2.3,-18.5%,-34.8%,-3.4,?,i
Cc1ccc(NC(C(=O)c2ccccc2)c2ccccc2)cc1 (centres undefined),-6.0,?,12.9%,1.1,-73.4*,i

# Screens as filed in PubChem.
